Screens deposited in PubChem by National Center for Advancing Translational Sciences (NCATS).
The list is not random: actives were taken first. Their share in the collection is about 19%.
TDP1 cell CPT: DT40-hTDP1 cell growth loss with CPT | AID 686979 | Potency, µM (top dose mostly 46.2 µM), for the others: top-dose activity change, negative = growth inhibition, hits mostly inhibitors | 12% of 420,000 active | chicken DT40 Tdp1-/-;hTDP1 cells + 20 nM CPT, ATP luminescence, 48 h; further: potency means the concentration at half of the fitted maximal effect; nearly all actives have a fitted effect of over 55% in size
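Cell growth measured by CellTiter-Glo luminescence after a minimum 48 h, 37 C compound exposure with 20 nM CPT in Tdp1-knockout DT40 cells stably expressing hTDP1, seeded 400/well; qHTS titration format.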
IL-1B inflam inh: inhibitors of inflammasome signaling (IL-1 beta secretion). THP-1 LPS/ATP IL-1B secretion, AlphaLISA, 16 h; active compounds read low. activity change, % at 57.5 µM. 4.7% of 360,000 active. AID 743279; in the data active means activity change below about -50%; inconclusive means mostly about -30% to -49%
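Secreted IL-1B measured by AlphaLISA bead assay after 16 h compound exposure of THP-1 cells; compounds (final up to 57.5 uM) added 1 h before LPS (250 ng/mL) and ATP (1.25 mM) stimulation; lower signal means less secretion.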
HT1080NT lethal: kills 2HG-producing HT-1080-NT fibrosarcoma cells; HT-1080-NT fibrosarcoma viability, CellTiter-Glo ATP luminescence, 48 h; Potency, µM (top dose mostly 46.1 µM), without a hit: top-dose activity, negative = less viability, most hits filed as cytotoxic; 1.6% of 360,000 active;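 further: NT is the 2HG producing partner of a matched IDH1 knockdown line; potency means the concentration at half of the fitted maximal effect; 0% = DMSO-treated cells and -100% = media-only wells without cells; nearly all actives have a fitted effect of over 55% in size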
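A 48-hour cytotoxicity screen used HT-1080-NT cells plated 2 hours before compound delivery. ATP-based CellTiter-Glo luminescence measured viability, normalized to DMSO and no-cell controls.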
ELG1 DNA repair: blocks ELG1-dependent DNA repair in HEK293T cells; AID 504467; 2.3% of 330,000 active; HEK293T ELG1-luciferase reporter, luminescence, 16 h; DNA damage induced by 5-fluorouridine; Potency, µM (top dose mostly 46.1 µM), without a hit: top-dose activity change, negative = inhibition, usual class: inhibitors; further: potency means the concentration at half of the fitted maximal effect; nearly all actives have a fitted effect of over 55% in size
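Reporter activity after DNA damage by 5-fluorouridine is monitored. Compound-treated cells incubate 16 hr at 37 °C, then ONE-Glo is added for 30 min before luminescence reading.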
HT1080 IDH1KD tx: kills HT-1080 cells with IDH1 knockdown. HT-1080 IDH1 knockdown viability, ATP luminescence, 48 h. Potency, µM (titrated, usually from 46.1 µM), inactives show top-dose activity, negative = toxicity, hits mostly cytotoxic. 2% of 360,000 active. AID 686971;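 further: potency means the concentration at half of the fitted maximal effect; 0% = DMSO wells and -100% = cell-free medium wells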
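Viability of IDH1-knockdown HT-1080 fibrosarcoma cells was assessed by CellTiter-Glo after 48 h at 37 °C with titrated compound; concentration-effect curves were classified by fit quality and response size.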
DT40 TDP1 no CPT: qHTS for Inhibitors of human tyrosyl-DNA phosphodiesterase 1 (TDP1): qHTS in cells in absence of CPT; DT40 Tdp1-/- hTDP1 cells, no CPT, ATP luminescence, 48 h; Potency, µM (highest dose often 46.2 µM), for the others: at the highest dose activity change, negative = growth inhibition, most hits filed as inhibitors; 15% of 420,000 active; AID 686978, 2013; further: potency means the concentration at half of the fitted maximal effect; nearly all actives have a fitted effect of over 55% in size
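Chicken DT40 Tdp1-/- cells complemented with human TDP1, screened without camptothecin (DMSO vehicle only), 400 cells/well. Compounds pin-transferred, cells incubated at 37 °C for at least 48 hr. Growth read as ATP-dependent luminescence (CellTiter-Glo, 30 min at RT).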
Starred values were filed as active, the others as inactive; ? = inconclusive; . = no result shown; [ ] = dose if it differs, or a comment. Unless noted, the call rests on the fitted dose curve; in most records, active means well fitted curve in the direction sought with a large enough effect; inconclusive means small, poorly fitted or top-dose-only effect, or another doubt; inactive means no such curve, though single readings can be large; an effect the other way counts as inactive or inconclusive. Unless noted, on the % scale 0 is the no-effect control and ±100 the full control effect.

SMILES	TDP1 cell CPT	IL-1B inflam inh	HT1080NT lethal	ELG1 DNA repair	HT1080 IDH1KD tx	DT40 TDP1 no CPT
CN1C/C(=C/c2ccncc2)C(=O)/C(=C/c2ccncc2)C1	?	3	-6%	?	-4%	-29%
Cc1ccc(S(=O)(=O)Cc2ccc(C(=O)N3CCN(Cc4ccccc4)CC3)o2)cc1	.	.	.	18µM*	.	.
COc1cccc(CNC(=O)CSc2ccc(-c3sc(-c4ccccc4)nc3C)nn2)c1	?	.	.	.	.	18µM*
CCOC(=O)c1c(C)nn(-c2ccc(NC(=O)c3cccs3)cc2)c1C	23µM*	-96*	?	?	?	16µM*
Cn1c(-c2ccccc2)cnc1NCc1cc2c(cc1[N+](=O)[O-])OCO2	-14%	-22	0%	15%	-15%	?
COc1cc(NC(=O)c2ccc(-c3cccc(F)c3)o2)ccc1NC(=O)c1ccccc1Cl	18µM*	-25	1%	?	-3%	18µM*
CCOC(=O)N1CCN(S(=O)(=O)c2ccc(OCC)c(C)c2)CC1	?	-5	-1%	?	-5%	9.2µM*
CCOc1ccc(NC(=O)CCc2c(C)nc3nc(-c4cc(OC)cc(OC)c4)nn3c2C)cc1	-17%	.	.	.	.	?
CC1CCN(C(=O)CSc2c3c(nc4ccc(Cl)cc24)CCCC3)CC1	21µM*	.	.	.	.	16µM*
COc1ccc(OC)c(NC(=O)C2CCCN(S(=O)(=O)c3c(C)nn(C)c3C)C2)c1 (stereo not given)	?	-11	2%	.	7%	21µM*
COc1cccc(C(c2sc3nc(-c4ccco4)nn3c2O)N2CCC3(CC2)OCCO3)c1 (stereo not given)	-2%	.	.	.	.	-16%
O=C1c2ccccc2[C@@H]2Cc3csc[n+]3[C@H]12	3.7µM*	?	-2%	.	0%	5.2µM*
O=C1C[C@@H]2c3c(cccc3CN1Cc1ccc(F)cc1)C[C@@H](O)[C@H]2O	10%	5	7%	-1%	-1%	-2%
COc1ccc2c(c1)OC(O)(C(F)F)CC2=O (stereo not given)	-16%	15	3%	1%	1%	-1%
C/C(CC1(O)C(=O)N(Cc2ccccc2)c2ccccc21)=N\O (stereo not given)	8%	-5	-3%	.	3%	-2%
OCC1(Cc2ccccc2C(F)(F)F)CCN(Cc2ccc3c(c2)CCO3)CC1	-2%	0	-6%	-3%	-3%	6%
O=C(Nc1ccnn1C1CCN(Cc2ccc(O)c(Cl)c2)CC1)C1CCCC1	-17%	-8	-4%	-11%	0%	-15%
CCOc1ccccc1CNC(=O)CCn1ccc2cc(S(=O)(=O)N3CCCCC3)ccc21	16µM*	3	-10%	1%	-3%	29µM*
COc1cc(CN(C)CC2CCCN(CCc3ccc(F)cc3)C2)c(Cl)cc1O (stereo not given)	-3%	5	-4%	-7%	-9%	-29%
CCN(CC)S(=O)(=O)c1ccc2oc(C(=O)N3CCOCC3)c(C)c2c1	-11%	0	2%	-8%	8%	?
CCC(=O)Nc1ccc(S(=O)(=O)N2CCOCC2)cc1	-8%	23	8%	4%	6%	-7%
Cn1c(NC(=O)c2ccccc2)c(-c2cccs2)c(=O)c2ccccc21	15µM*	-26	1%[9.24 µM]	-2%	?	16µM*
COCCCNC(=O)c1c(N)n(-c2ccc3c(c2)OCO3)c2nc3ccccc3nc12	?	-24	?	-24%	?	?
CCOC(=O)C1(C)CCCN(C(=O)C(c2ccccc2)c2ccccc2)C1 (stereo not given)	?	9	-2%	.	6%	?
